Assay outcomes: PubChem, National Center for Advancing Translational Sciences (NCATS)
Cycloheximide cs: affects cycloheximide protein synthesis inhibition readout, counter-screen | 12% of 300,000 active | max response, % | cell reporter, cycloheximide protein synthesis inhibition counterscreen; in the data active = max response mostly above about 13%, no sharp cut-off; inactive = mostly below about 14%; note: read at 38.3 µM for the half of the compounds with a filed dose
Giardia FBPA inh: Giardia lamblia aldolase inhibition; A8B2U2; purified Giardia FBPA; Potency, µM (highest dose often 59.6 µM), most hits filed as inhibitors; 0.71% of 290,000 active; note: nearly all actives have a fitted effect of over 55% in size
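Giardia FBPA (40 nM reagent) was preincubated 10 min at RT with compound (up to 57.5 uM final), then substrate plus GAPDH/TPI/NAD/arsenate coupling system with diaphorase/resazurin was added; resorufin fluorescence (525/598 nm) was read after 20 min.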
Sm TGR inh: blocks Schistosoma mansoni thioredoxin glutathione reductase. Q962Y6. purified TGR, DTNB reduction, TNB absorbance 405 nm. Potency, µM (doses to about 114 µM), usual class: inhibitors. 3% of 360,000 active. AID 485364; note: nearly all actives have a fitted effect of over 60% in size
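First, TGR (20 nM dispensed) and NADPH were mixed with compound. Second, a 15 min room-temperature incubation followed. Third, further NADPH and then DTNB were added to start the reaction. Finally, TNB absorbance was monitored kinetically.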
LmPK inhibitor: inhibitors of Leishmania mexicana pyruvate kinase. purified LmPK, Kinase-Glo ATP luminescence, 1 h. 0.37% of 290,000 active. Q27686. AID 1721. Potency, µM (titrated, usually from 57.5 µM), usual class: inhibitors
Target sequence (Q27686 whole entry, looked up): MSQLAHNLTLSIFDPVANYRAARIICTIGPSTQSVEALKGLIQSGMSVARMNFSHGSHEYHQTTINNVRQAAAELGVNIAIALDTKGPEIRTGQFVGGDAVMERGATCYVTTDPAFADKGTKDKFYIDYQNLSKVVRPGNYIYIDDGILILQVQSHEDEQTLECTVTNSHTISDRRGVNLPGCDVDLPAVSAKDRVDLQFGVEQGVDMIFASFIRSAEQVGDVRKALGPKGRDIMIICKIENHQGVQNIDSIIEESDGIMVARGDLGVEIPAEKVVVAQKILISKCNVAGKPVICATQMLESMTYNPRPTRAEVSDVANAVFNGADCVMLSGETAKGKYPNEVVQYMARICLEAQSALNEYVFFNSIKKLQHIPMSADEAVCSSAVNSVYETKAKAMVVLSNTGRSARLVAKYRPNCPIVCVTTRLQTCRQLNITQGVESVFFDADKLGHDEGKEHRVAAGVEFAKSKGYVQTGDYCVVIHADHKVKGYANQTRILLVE
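Purified LmPK (0.1 nM) converted ADP (0.1 mM) to ATP with PEP (0.5 mM) in imidazole buffer pH 7.2 with KCl and MgCl2, 1 h at room temperature. ATP was read by Kinase-Glo luminescence; data normalized to uninhibited and no-enzyme controls.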
TbPYK inhibitor: blocks Trypanosoma brucei pyruvate kinase; Potency, µM (top dose mostly 76.8 µM), actives largely listed as inhibitors; 0.12% of 410,000 active; TbPYK enzyme, Kinase-Glo Plus ATP luminescence, 45 min; Q57TT1; note: nearly all actives have a fitted effect of over 50% in size
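Luminescence from Kinase-Glo Plus, added after a 45-minute room-temperature reaction, served as the end-point read-out. The enzyme and substrate were preincubated with compound before ADP (130 uM final) initiated turnover. Concentration-effect curves came from normalized qHTS data.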
Shiga inhibitor: Shiga toxin inhibition; Vero cells, Shiga toxin protein synthesis inhibition reporter; inhibition, % at 38.7 µM; 9.2% of 290,000 active; in the data active = inhibition mostly above about 28%, no sharp cut-off; inactive = mostly below about 43%
A number is an active result; – = inactive; ? = inconclusive; · = no result given; + = active, no number; [ ] = another dose, or the depositor's remark. The full list was thinned out, with hits kept by preference. Unless noted, calls come from the whole dose curve; as a rule, active = well fitted curve in the direction sought with a large enough effect; inconclusive = small, poorly fitted or top-dose-only effect, or another doubt; inactive = no such curve, though single readings can be large; an effect the other way counts as inactive or inconclusive.

SMILES	Cycloheximide cs	Giardia FBPA inh	Sm TGR inh	LmPK inhibitor	TbPYK inhibitor	Shiga inhibitor
Cc1ccc(-n2c(C3CC3c3ccc(Cl)cc3)n[nH]c2=S)cc1 (stereo not given)	–	–	–	7.9µM	?	–
Cc1csc(CN(C)C(=O)CC2C(=O)NCCN2Cc2ccc(Cl)c(F)c2)n1 (stereo not given)	–	–	44.7µM	–	–	–
O=C(CN1CCCCCCC1)N/N=C/c1ccc(F)c(F)c1	–	–	–	–	–	–
O=S(=O)(c1ccc(Cl)cc1)c1nc(-c2cccs2)oc1SCc1ccc(F)cc1	·	·	–	·	–	·
Cc1cccc(N=CC=C2OC(C)(C)C(C)(C)O2)c1	36	–	–	–	–	108
C/C(N)=C(/C#N)C(=O)CSc1nnc(Nc2ccccc2)s1	42	–	–	–	–	139
Cc1ccc(OCc2nnc(-c3ccc(Cl)cc3)o2)cc1	·	·	·	·	–	·
O=C1C(Nc2cccc(O)c2)=C(N2CCCCC2)C(=O)c2ccccc21	34.5	?	10µM	–	–	51.2
CCc1cccc(NC(=O)C(c2ccccc2)N2Cc3ccccc3C2=O)c1 (stereo not given)	·	·	–	·	–	·
Cc1ccc(NC(=O)Cn2nnc3ccccc32)cc1	37	–	–	–	–	68
Cc1ccc(NC(=O)c2cncc(Br)c2)c(O)c1	35.2	–	·	–	–	66.2
O=C(CSc1ccc(-c2ccccn2)nn1)NC1CCCC1	–	–	–	–	–	–
Cc1ccc(NC(=O)CCN2C(=O)NC3(CCCC3)C2=O)cc1S(=O)(=O)N1CCOCC1	·	·	–	·	–	·
O=C(COC(=O)c1ccc(F)cc1Cl)NCc1ccco1	·	·	–	·	–	·
Cc1ccccc1NC(=O)CSCc1nc(N)nc(Nc2ccccc2C)n1	16.3	–	–	–	–	–
O=C(CSc1nc2ccccc2[nH]1)Nc1ccc2c(c1)OCCO2	40.7	–	–	–	–	–
Cc1ccc(SCC(=O)NCC2CCCO2)cc1 (stereo not given)	–	–	–	–	–	–
OC[C@@H](O)[C@H](O)C(/C=N/Nc1ccccc1)=N\Nc1ccccc1	28	–	20µM	–	–	–
CCOc1ccc2cc(C3CC(c4ccco4)=NN3S(=O)(=O)c3ccccc3)c(Cl)nc2c1 (stereo not given)	19	–	–	–	–	68
C=C1C(c2ccc(C)cc2)=CCc2cc(C)cc(C)c21	39	–	·	·	·	53
Cc1ccc(NC(=O)N2CCC(NC(=O)c3cccc(C)c3)CC2)cc1	–	–	?	–	–	–
O=C(CCSc1ccccc1)NCCSCc1ccccc1	–	–	–	–	–	–
COc1cc(C2CC(=O)Nc3c2c(=O)n(C)c(=O)n3C)cc(OC)c1OC (stereo not given)	·	·	–	·	–	·
CC(C)c1ccc(/C=C/C(=O)N2CCOCC2)cc1	43	–	–	–	–	28
Cc1oc(C)c2c(=O)cc(-c3ccc4c(c3)OCO4)cc(OC(=O)c3ccccc3Br)c12	·	·	45µM	·	–	·
SMILES	Cycloheximide cs	Giardia FBPA inh	Sm TGR inh	LmPK inhibitor	TbPYK inhibitor	Shiga inhibitor
Cc1cccc(CCNC(=O)c2nn(C)c3c2CSc2ccccc2-3)c1	·	·	–	·	–	·
COc1ccccc1-c1ccc(SCc2cccc(F)c2)nn1	30	–	–	–	–	66
O=C(C1=C(O)C(=O)N(CCN2CCOCC2)C1c1cccnc1)c1cc2ccccc2o1 (stereo not given)	–	–	?	–	–	–
Cc1cc(/C=C2\SC(=S)N(C)C2=O)c(C)n1-c1ccccc1O	·	·	·	·	–	·
Cn1c(SCC(=O)c2ccc(-c3ccccc3)cc2)nnc1-c1ccco1	28.2	–	6.31µM	–	–	29.2
Cc1ccc(CS(=O)Cc2ccc(C(=O)NCc3ccccc3)o2)cc1 (stereo not given)	–	–	?	–	–	–
Cc1cccc(NC(=O)CCC2CCN(C(=O)c3ccc(C)s3)CC2)c1	22	·	–	–	–	–
CCCn1c(=O)c(C(=O)Nc2ccccc2C)c(O)c2ccccc21	14	?	45µM	–	–	·
CCOc1ccc(N/C(C)=C\C(=O)c2ccc3c(c2)OCCO3)cc1	50	–	–	–	–	86
COc1ccccc1N1CCN(C(=O)Cn2cnc3onc(-c4ccc(F)cc4)c3c2=O)CC1	·	·	–	·	–	·
O=C(O)c1ccc(COc2ccc(Cl)cc2)o1	24	–	–	–	–	–
O=c1cc[nH]c2c(Cl)cccc12	20.7	–	–	–	–	40.7
C/C(=C\c1ccccc1)C(=O)NC1CCSC1=O (stereo not given)	17.9	–	–	–	–	–
Cc1ccc(C)c(CN2C(=O)c3ccccc3S(=O)(=O)c3ccc(C(=O)N4CCCCC4)cc32)c1	·	·	–	·	–	·
COc1ccccc1CNC(=O)c1cnccn1	–	–	–	–	–	–
COc1ccc(/C=C/C(=O)OCC(=O)Nc2ccc(N3CCOCC3)cc2)cc1OC	–	–	–	–	–	–
COc1cccc(/C=N/NC(=O)NC2CCCCC2)c1O	34	–	–	–	–	52
O=C1NC(c2ccc(O)cc2)Nc2ccccc21 (stereo not given)	13	–	–	–	–	–
COc1ccc(/C=N\Nc2ccccc2[N+](=O)[O-])c(C(=O)O)c1OC	50.0	–	–	–	–	88.5
Cc1ccc(S(=O)(=O)Cc2ccc(C(=O)NCCCN3CCCC3=O)o2)cc1	–	–	20µM	–	–	–
CN(C)c1cccc(C(=O)NCCCSc2ccccc2)c1	37	–	–	–	–	47
Cc1ccc(SCc2cc(=O)c3c(=O)n(-c4ccccc4)[nH]c3[nH]2)cc1	–	–	–	–	–	–
COc1ccc(OC)c(-c2cc(C(=O)Nc3cccc(Cl)c3C)no2)c1	·	·	–	·	–	·
Cc1cc(C)cc(NC(=O)Cn2cc(S(=O)(=O)NC(C)(C)C)c(S(=O)(=O)NC(C)(C)C)c2)c1	·	·	–	·	–	·
O=C(Nc1nc2ccc(F)cc2s1)C1CCN(S(=O)(=O)c2cc([N+](=O)[O-])ccc2Cl)CC1	34	–	?	–	–	52
SMILES	Cycloheximide cs	Giardia FBPA inh	Sm TGR inh	LmPK inhibitor	TbPYK inhibitor	Shiga inhibitor
Cc1ccc(NC(=O)CSC(C)C(=O)OCC(=O)N2CCN(C(=O)c3ccco3)CC2)cc1 (stereo not given)	·	·	50µM	·	–	·
CC(NC(=O)C1CCN(S(=O)(=O)c2ccc3c(c2)oc(=O)n3C)CC1)c1ccccc1 (stereo not given)	·	·	–	·	–	·
c1ccc2sc(NC3=NCN(CC4CCCO4)CN3)nc2c1 (stereo not given)	36.1	–	–	–	–	–
CCCCN1C(=O)/C(=C/C=C2\Oc3ccccc3N2CC)SC1=S	–	–	–	–	–	–
CCC(C)N(NC(C)=O)c1nc(Cl)nc(NC(C)(C)C)n1 (stereo not given)	–	–	–	–	–	–
CC(NC(=O)CSc1nc(-c2cccc(Cl)c2)nc2cc(=O)[nH]n12)c1nc2ccccc2n1C (stereo not given)	·	·	–	·	–	·
CCc1ccccc1NC(=O)C1CCN(S(=O)(=O)c2ccc3[nH]c(=O)ccc3c2)CC1	·	·	–	·	–	·
